# Measurements as given in ChEMBL document CHEMBL1961873, “Compounds: GSK PKIS; Assays: Nanosyn kinase panel” (2012).
# Key:
# [1] = molecular target: Dual specificity protein kinase CLK3 (Homo sapiens) (UniProt P49761); settings: at 1 µM;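 further: each value is the mean inhibition of CLK3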
# [2] = molecular target: Dual specificity tyrosine-phosphorylation-regulated kinase 1A (Homo sapiens) (UniProt Q13627); settings: at 0.1 µM
# [3] = molecular target: Dual specificity tyrosine-phosphorylation-regulated kinase 1A (Homo sapiens) (UniProt Q13627); settings: at 1 µM
# [4] = molecular target: Dual specificity tyrosine-phosphorylation-regulated kinase 1B (Homo sapiens) (UniProt Q9Y463); settings: at 0.1 µM
# Chain of Dual specificity tyrosine-phosphorylation-regulated kinase 1B (Homo sapiens) (Q9Y463 whole entry, looked up): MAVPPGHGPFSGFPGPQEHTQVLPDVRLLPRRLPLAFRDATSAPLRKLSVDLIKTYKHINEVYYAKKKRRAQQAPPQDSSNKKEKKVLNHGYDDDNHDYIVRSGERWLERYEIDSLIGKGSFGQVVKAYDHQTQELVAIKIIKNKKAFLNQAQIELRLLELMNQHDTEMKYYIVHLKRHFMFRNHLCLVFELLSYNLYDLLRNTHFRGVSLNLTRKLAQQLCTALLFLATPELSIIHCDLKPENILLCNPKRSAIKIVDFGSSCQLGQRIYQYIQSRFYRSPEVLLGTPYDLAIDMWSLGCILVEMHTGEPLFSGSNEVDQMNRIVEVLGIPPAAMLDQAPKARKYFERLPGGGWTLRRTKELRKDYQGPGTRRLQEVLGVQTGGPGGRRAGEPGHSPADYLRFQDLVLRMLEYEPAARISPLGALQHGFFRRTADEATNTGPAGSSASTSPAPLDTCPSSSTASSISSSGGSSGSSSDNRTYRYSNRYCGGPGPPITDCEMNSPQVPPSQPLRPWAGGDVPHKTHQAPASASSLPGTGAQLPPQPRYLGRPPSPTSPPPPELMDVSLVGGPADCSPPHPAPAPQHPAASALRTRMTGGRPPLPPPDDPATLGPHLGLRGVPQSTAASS
# [5] = molecular target: Dual specificity tyrosine-phosphorylation-regulated kinase 1B (Homo sapiens) (UniProt Q9Y463); settings: at 1 µM
# [6] = molecular target: T1, Dual specificity tyrosine-phosphorylation-regulated kinase 2 (Homo sapiens) (UniProt Q92630); settings: at 0.1 µM
# T1 sequence (whole entry): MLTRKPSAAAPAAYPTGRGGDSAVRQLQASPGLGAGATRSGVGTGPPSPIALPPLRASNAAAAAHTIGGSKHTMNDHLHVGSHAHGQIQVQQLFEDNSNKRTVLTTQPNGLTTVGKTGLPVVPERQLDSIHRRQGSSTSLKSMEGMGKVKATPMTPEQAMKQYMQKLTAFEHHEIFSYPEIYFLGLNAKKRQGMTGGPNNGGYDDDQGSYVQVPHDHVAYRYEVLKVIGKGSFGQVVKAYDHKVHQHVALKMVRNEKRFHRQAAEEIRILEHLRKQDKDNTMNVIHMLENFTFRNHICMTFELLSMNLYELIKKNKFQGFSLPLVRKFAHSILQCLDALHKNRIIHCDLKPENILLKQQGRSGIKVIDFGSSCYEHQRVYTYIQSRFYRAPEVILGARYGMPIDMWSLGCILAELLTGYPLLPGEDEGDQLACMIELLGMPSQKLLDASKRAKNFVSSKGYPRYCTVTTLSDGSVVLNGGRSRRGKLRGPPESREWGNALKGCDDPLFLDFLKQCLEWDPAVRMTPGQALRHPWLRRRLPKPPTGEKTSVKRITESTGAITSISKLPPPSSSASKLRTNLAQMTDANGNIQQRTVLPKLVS
# [7] = molecular target: T1, Dual specificity tyrosine-phosphorylation-regulated kinase 2 (Homo sapiens); settings: at 1 µM
# [8] = molecular target: Glycogen synthase kinase-3 alpha (Homo sapiens) (UniProt P49840); settings: at 0.1 µM
# Chain of Glycogen synthase kinase-3 alpha (Homo sapiens) (P49840 2-483 limits assumed): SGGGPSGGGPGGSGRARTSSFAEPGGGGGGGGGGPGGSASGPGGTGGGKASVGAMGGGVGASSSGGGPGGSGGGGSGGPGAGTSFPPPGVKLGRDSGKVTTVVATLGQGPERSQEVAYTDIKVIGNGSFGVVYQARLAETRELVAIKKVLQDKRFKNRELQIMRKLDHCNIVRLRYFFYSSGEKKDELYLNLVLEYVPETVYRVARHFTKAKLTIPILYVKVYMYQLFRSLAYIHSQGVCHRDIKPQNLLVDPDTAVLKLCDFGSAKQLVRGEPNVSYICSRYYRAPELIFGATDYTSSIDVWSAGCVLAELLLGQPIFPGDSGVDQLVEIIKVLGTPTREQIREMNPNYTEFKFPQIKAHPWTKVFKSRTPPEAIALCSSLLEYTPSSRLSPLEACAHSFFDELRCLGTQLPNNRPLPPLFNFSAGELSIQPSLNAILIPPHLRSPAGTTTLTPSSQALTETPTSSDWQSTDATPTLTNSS
# [9] = molecular target: Glycogen synthase kinase-3 alpha (Homo sapiens) (UniProt P49840); settings: at 1 µM
# [10] = molecular target: Glycogen synthase kinase-3 beta (Homo sapiens) (UniProt P49841); settings: at 0.1 µM
# Chain of Glycogen synthase kinase-3 beta (Homo sapiens) (P49841 whole entry, looked up): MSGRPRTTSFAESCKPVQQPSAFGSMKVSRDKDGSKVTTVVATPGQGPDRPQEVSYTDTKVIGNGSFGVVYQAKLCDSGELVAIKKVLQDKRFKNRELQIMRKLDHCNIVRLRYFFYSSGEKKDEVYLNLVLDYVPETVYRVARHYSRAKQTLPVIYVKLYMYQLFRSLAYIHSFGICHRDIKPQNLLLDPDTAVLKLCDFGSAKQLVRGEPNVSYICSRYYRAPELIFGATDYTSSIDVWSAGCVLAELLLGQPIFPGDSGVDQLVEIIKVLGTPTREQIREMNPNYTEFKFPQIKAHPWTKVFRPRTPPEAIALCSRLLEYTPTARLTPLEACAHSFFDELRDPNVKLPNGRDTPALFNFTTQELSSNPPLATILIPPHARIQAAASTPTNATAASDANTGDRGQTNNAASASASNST
# [11] = molecular target: Glycogen synthase kinase-3 beta (Homo sapiens) (UniProt P49841); settings: at 1 µM
# [12] = molecular target: Homeodomain-interacting protein kinase 1 (Homo sapiens) (UniProt Q86Z02); settings: at 0.1 µM
# Chain of Homeodomain-interacting protein kinase 1 (Homo sapiens) (Q86Z02 whole entry, looked up): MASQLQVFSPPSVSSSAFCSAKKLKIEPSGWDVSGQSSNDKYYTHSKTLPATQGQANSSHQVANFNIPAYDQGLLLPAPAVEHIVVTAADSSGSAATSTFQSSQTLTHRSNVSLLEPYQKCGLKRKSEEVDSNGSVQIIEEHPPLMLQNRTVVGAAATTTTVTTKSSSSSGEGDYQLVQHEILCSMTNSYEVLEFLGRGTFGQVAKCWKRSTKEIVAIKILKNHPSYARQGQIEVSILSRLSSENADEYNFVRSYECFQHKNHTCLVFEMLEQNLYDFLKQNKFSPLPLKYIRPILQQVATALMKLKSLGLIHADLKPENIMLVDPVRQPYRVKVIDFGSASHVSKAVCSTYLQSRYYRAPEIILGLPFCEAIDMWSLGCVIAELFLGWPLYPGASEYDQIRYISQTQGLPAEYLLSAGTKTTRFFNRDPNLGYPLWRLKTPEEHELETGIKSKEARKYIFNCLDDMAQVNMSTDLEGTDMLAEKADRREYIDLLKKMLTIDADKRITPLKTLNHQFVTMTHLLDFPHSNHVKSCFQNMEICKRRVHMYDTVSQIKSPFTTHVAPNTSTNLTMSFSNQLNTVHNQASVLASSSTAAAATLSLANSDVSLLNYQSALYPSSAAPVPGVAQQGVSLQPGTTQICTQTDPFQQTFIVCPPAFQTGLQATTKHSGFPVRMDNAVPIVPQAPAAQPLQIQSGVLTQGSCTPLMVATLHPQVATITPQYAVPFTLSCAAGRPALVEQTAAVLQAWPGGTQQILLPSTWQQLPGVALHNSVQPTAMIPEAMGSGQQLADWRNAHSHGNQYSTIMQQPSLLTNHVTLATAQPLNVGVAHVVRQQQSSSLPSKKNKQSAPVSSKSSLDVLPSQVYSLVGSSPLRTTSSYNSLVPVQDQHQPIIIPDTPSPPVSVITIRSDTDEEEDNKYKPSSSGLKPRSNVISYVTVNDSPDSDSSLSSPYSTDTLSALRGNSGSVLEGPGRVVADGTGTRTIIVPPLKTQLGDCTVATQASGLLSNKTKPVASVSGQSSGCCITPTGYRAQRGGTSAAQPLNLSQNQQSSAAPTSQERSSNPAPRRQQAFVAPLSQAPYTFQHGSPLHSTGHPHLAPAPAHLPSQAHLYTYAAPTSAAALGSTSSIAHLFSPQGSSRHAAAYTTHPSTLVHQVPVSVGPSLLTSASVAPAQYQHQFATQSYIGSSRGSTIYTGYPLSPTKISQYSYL
# [13] = molecular target: Homeodomain-interacting protein kinase 1 (Homo sapiens) (UniProt Q86Z02); settings: at 1 µM
# [14] = molecular target: T2, Homeodomain-interacting protein kinase 4 (Homo sapiens) (UniProt Q8NE63); settings: at 0.1 µM
# T2 sequence (whole entry): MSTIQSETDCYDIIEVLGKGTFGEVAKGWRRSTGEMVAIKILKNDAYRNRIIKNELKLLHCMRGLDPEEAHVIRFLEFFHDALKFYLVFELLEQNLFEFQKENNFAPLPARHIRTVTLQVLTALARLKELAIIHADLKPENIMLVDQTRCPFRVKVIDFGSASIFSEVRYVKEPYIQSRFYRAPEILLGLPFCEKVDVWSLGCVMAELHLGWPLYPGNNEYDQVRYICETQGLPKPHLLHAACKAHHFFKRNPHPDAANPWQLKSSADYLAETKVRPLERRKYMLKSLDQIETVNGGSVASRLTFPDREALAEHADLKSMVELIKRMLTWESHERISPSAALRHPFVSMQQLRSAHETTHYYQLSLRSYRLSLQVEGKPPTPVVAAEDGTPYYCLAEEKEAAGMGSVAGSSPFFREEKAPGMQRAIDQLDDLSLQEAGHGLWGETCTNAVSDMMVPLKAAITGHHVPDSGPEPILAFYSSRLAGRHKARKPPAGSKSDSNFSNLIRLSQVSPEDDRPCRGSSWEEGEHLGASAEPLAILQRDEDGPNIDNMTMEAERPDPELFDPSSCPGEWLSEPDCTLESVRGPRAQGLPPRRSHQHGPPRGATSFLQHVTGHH
# [15] = molecular target: T2, Homeodomain-interacting protein kinase 4 (Homo sapiens); settings: at 1 µM
# [16] = molecular target: Mitogen-activated protein kinase 9 (Homo sapiens) (UniProt P45984); settings: at 0.1 µM
# Chain of Mitogen-activated protein kinase 9 (Homo sapiens) (P45984 whole entry, looked up): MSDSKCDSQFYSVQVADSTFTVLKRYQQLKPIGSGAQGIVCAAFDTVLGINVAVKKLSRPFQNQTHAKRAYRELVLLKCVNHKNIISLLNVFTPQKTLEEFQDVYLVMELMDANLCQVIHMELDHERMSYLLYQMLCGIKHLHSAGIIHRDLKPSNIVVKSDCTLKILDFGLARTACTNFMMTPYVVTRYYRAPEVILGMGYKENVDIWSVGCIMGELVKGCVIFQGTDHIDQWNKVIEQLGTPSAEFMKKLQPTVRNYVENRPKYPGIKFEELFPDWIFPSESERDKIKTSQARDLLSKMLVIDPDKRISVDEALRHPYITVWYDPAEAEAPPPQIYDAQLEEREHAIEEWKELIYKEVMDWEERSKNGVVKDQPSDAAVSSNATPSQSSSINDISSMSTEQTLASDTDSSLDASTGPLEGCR
# [17] = molecular target: Mitogen-activated protein kinase 9 (Homo sapiens) (UniProt P45984); settings: at 1 µM
# [18] = molecular target: Mitogen-activated protein kinase 1 (Homo sapiens) (UniProt P28482); settings: at 0.1 µM
# Chain of Mitogen-activated protein kinase 1 (Homo sapiens) (P28482 whole entry): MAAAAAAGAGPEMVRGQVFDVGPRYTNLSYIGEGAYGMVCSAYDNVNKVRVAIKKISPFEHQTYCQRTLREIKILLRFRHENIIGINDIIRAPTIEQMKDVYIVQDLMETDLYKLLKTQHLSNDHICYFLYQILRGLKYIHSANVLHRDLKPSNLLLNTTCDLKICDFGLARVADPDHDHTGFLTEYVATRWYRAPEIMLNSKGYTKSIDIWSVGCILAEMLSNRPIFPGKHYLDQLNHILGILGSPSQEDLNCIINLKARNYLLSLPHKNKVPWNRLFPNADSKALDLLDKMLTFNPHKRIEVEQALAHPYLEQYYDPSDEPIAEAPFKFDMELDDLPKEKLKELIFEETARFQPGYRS
# [19] = molecular target: Mitogen-activated protein kinase 1 (Homo sapiens) (UniProt P28482); settings: at 1 µM
# [20] = molecular target: Mitogen-activated protein kinase 3 (Homo sapiens) (UniProt P27361); settings: at 0.1 µM;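 further: each value is a mean inhibition figure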
# Chain of Mitogen-activated protein kinase 3 (Homo sapiens) (P27361 whole entry): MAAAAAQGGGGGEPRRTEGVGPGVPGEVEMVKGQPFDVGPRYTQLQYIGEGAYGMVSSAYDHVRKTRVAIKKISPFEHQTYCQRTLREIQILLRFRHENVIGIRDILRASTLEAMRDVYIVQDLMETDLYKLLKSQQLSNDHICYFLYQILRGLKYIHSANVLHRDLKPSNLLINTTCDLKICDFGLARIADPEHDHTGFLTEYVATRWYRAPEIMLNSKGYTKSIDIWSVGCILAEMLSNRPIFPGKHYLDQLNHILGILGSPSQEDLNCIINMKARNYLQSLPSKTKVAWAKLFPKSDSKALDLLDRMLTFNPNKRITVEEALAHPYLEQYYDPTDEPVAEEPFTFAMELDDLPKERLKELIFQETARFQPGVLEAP
# Chain of Dual specificity protein kinase CLK3 (Homo sapiens) (P49761 whole entry, looked up): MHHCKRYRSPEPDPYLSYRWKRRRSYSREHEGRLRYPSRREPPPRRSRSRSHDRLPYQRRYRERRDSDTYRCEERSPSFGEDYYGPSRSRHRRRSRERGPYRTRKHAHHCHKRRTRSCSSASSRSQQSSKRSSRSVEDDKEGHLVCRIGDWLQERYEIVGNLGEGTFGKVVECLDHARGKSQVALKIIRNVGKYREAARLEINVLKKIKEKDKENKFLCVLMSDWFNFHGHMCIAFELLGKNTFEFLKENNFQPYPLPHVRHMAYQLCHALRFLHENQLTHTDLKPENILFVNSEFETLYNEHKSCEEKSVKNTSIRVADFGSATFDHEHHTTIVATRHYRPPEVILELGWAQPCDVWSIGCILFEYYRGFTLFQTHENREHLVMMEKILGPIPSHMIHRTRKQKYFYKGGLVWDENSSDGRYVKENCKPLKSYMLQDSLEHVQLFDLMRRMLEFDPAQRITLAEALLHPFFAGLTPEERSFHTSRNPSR
Structure (SMILES),inhibition [1] [%],inhibition [2] [%],inhibition [3] [%],inhibition [4] [%],inhibition [5] [%],inhibition [6] [%],inhibition [7] [%],inhibition [8] [%],inhibition [9] [%],inhibition [10] [%],inhibition [11] [%],inhibition [12] [%],inhibition [13] [%],inhibition [14] [%],inhibition [15] [%],inhibition [16] [%],inhibition [17] [%],inhibition [18] [%],inhibition [19] [%],inhibition [20] [%]
CCn1c(-c2nonc2N)nc2c(C#CC(C)(C)O)ncc(OC3CCNCC3)c21,0.2,1.61,-0.11,0.14,1.34,2.3,3.89,12.3,48.9,10,51.8,0.21,4.91,1.04,2.64,4.13,6.93,4.51,7.43,4.27
CCc1nn2ncccc2c1-c1ccnc(NC2CC2)n1,0.97,1.95,4.71,1.01,5.27,1.81,10.9,6.96,9.03,6.18,7.53,-1.75,9.32,2.35,20.9,2.47,5.7,1.85,3.78,-0.55
O=S(=O)(CCNCc1ccc(-c2ccc3ncnc(Nc4ccc(OCc5cccc(F)c5)c(Cl)c4)c3c2)o1)c1ccccc1,-0.68,3.49,5.29,-0.71,0.19,3.86,2.88,3.49,4.1,2.66,2.57,0.47,4.11,3.74,5.4,5.87,5.2,7.56,8.99,6.61
CNC(=O)c1cncc(/C=C/c2ccccc2Cl)c1,0.64,-0.68,0.12,-0.37,0.88,1.32,1.49,3.11,8.27,3.39,10,1.58,2.44,0.63,1.63,-1.14,-1.36,0.37,-1.68,0.99
Nc1ncc(-c2cccc(S(N)(=O)=O)c2)c2scc(-c3ccc(F)c(Cl)c3)c12,0.34,2.01,3.66,-0.65,0.74,3.42,2.46,3.06,4.87,2.78,3.65,0.64,3.02,1.4,4.49,2.92,20.5,6.27,7.98,3.4
N#Cc1c(NC(=O)CN2CCOCC2)sc2c1CCCC2,7.77,7.33,11,4.95,8.26,1.96,4.75,10.6,9.38,11,7.42,6.67,10.1,7.62,6.09,4.4,9.83,4.06,4.79,3.09
Cc1cccc(Nc2ncc(-c3ccccc3)o2)c1,0.79,1.29,4.26,0.51,2.16,3.21,5.94,4.32,12.3,3.23,12,-1.62,9.25,1.22,8.11,5.28,7.95,3.91,5.08,5.66
CCN(CC)S(=O)(=O)c1ccc(OC)c(Nc2ncc(-c3ccccc3)o2)c1,8.6,1.08,10.9,1.93,14.7,1.64,6.15,0.34,2.7,0.79,3.89,1.49,10.2,2.17,17.8,2.31,1.02,-1.7,-0.08,1.68
COc1ccc(CNC(=O)c2ccc(-c3cc(-c4nnc(C)o4)ccc3C)cc2)cc1,2.16,1.08,1.05,1.53,2.22,0.27,1.42,5.61,17.9,5.31,13.6,5.43,5.55,7.2,9.71,-0.3,2.51,4.56,-9.41,1.8
CN1CCC(n2cnc(-c3ccc(F)cc3)c2-c2ccnc(N)n2)CC1,1.25,1.69,6.19,0.68,2.08,2.29,12.5,1.36,7.39,1.11,8.08,3.64,24.8,1.91,16.7,2.6,11.3,0.3,2.71,3.88
Cc1ccc2c(-c3ccnc(Nc4ccccc4)n3)c(-c3ccc(F)cc3)nn2n1,1.61,0.7,5.42,1,3.35,3.2,2.94,9.81,44.8,22.4,66.7,-0.41,7.55,2.12,4.2,44,81.2,4.23,10.5,3.56
CC(C)COC(=O)c1ccc2c(c1)/C(=C/Nc1ccc(S(N)(=O)=O)cc1)C(=O)N2,11.4,11.9,57,12,53.9,1.28,22.4,34.8,80.6,36.1,82.7,-0.11,16.8,-0.32,16.9,0.47,10.8,2.73,31.3,1.07
COc1cc2ncn(-c3cc(OCc4ccccc4C(F)(F)F)c(C(=O)N(C)C)s3)c2cc1OC,0.45,0.01,0.74,0.5,0.22,-0.27,2.19,0.04,1.19,0.03,1.99,-1.93,-0.02,-0.52,2.66,1.07,2.1,-1.73,0.92,-0.18
CC(=O)NCc1cccc(C#Cc2cncnc2Nc2ccc(OCc3cccc(F)c3)c(Cl)c2)c1,0.27,1.8,6.71,0.66,1.17,1.17,-0.66,3.24,8.35,2.82,7.42,-1.17,0.08,-1.54,2.87,0.88,0.54,0.71,1.78,-0.54
Fc1ccc(-c2nn3ccccc3c2-c2ccncc2)cc1,0.88,0.99,3.18,0.03,2.03,0.76,1.76,1.02,6.14,1.33,10.7,-1.55,0.97,-0.72,0.37,4.3,25.4,0.83,1.21,1.33
N#Cc1c(NC(=O)c2ccc(F)cc2)sc2c1CCCC2,0.61,0.28,3.62,-0.66,1.05,-0.13,0.26,0.69,2.28,-0.51,3.45,-1.95,-1.66,-1.19,-0.61,2.17,2.49,0.39,1.25,-1.04
Fc1ccc(-c2nn3ncccc3c2-c2ccnc(Nc3ccc4c(c3)OCCO4)n2)cc1,0.91,1.5,3.37,0.99,-1.69,3.56,4.44,19.6,59.7,39,76.1,-1.25,-1.1,-0.3,4.58,58.4,84.9,2.51,11.1,5.61
NC(=O)c1sc(-n2cnc3ccc(C(F)(F)F)cc32)cc1OCc1ccccc1Br,4.85,2.74,8.54,-0.4,2.27,2.93,4.03,1.26,7.48,-0.61,3.8,0.1,2.51,1.27,4.18,3.06,5.5,2.67,4.49,3.25
COc1cccc(-n2ncc3c(N/N=C/c4ccc(F)cc4)ncnc32)c1,6.29,6.93,24.2,4.09,16.3,5.25,18.8,64,87.7,54.6,83,11.9,27.1,9.35,20.9,1.94,4.28,5.5,2.32,2.41
COc1cc2c(cc1Nc1nc(Nc3ccsc3C(N)=O)c3cc[nH]c3n1)N(C(=O)CN(C)C)CCC2(C)C,4.74,4.97,15.5,1.64,10.2,4.55,6.57,7.63,21.1,5.85,17,0.05,7.66,-0.16,6.13,7.73,13.9,4.87,12.2,3.02
O=C(Nc1n[nH]c2cc(-c3ccc(F)cc3)ccc12)C1CC1,1.03,3.64,11,1.08,7.73,2.57,2.75,3.8,14.7,2.61,14.9,-2.89,2.09,0.01,1.78,2.97,3.68,1.79,4.65,1.72
COc1ccc(-c2cc3c(N)ncnc3o2)cc1,11.4,4.26,22.7,5.2,12,0.06,18.5,5.87,7.92,5.53,8,0,5.4,2.36,16.5,-0.62,-0.18,1,0.69,-1.53
NS(=O)(=O)c1ccc(Nc2ncc(-c3ccccc3)o2)cc1,6.65,6.93,16,5.92,12.5,2.13,8.68,12.9,43.4,11.4,35.4,9.46,28.8,6.48,24.3,1.48,7.69,2.91,3.4,2.41
CCCN1CCC(c2ccc(Nc3nc(Nc4cc(F)ccc4C(N)=O)c4cc[nH]c4n3)c(OC)c2)CC1,22,63.1,81.9,65.2,81.9,10.3,49,6.12,8.5,4.67,9.55,49.2,81.5,59.6,84.6,68,83.8,9.4,30.2,4.94
COc1ccc(-c2nn3ncccc3c2-c2ccnc(Nc3ccc4c(c3)OCCO4)n2)cc1,-0.46,-0.47,-2.81,-0.35,-3.65,0.08,-3.08,0.99,2.53,-0.07,5.33,-7.34,-0.07,0.08,-1.16,13,64.6,-0.01,0.95,3.56
CC(=O)Nc1cccc(C#Cc2cncnc2Nc2ccc(OCc3cccc(F)c3)c(Cl)c2)c1,0.73,-0.41,1.4,0.85,-0.33,3.61,1.41,2.72,5.35,1.98,4.53,-1.76,-0.76,1.24,4.47,2.12,3.22,2.93,3.14,2.14
COc1cc(N2CCN(C(C)C)CC2)ccc1Nc1nc(Nc2ccc(F)cc2C(N)=O)c2cc[nH]c2n1,13.2,45.2,86.5,49.1,76.6,5.36,36.4,3.88,5.19,2.71,7.27,33.9,73.7,44.8,75.1,65.5,89.1,2.91,15.3,2.87
